# In PubChem BioAssay (NCI):
# Compounds without any hit were thinned out: in the full panel of roughly 79,000, 15% have a hit. A number with no mark means an inactive call. Active and inactive are the calls of the source. Rule as the data show it: active = growth inhibition above about 70%; inactive = the rest. Where a SMILES comes first, the peptide text is derived from it. [ ]: non-standard residue; d: D form. The star is where a group is joined. ξ: configuration not given here. X15 = COc1ccc(C(N*)c2ccc(OC)cc2)cc1; NMeF = CN[C@@H](Cc1ccccc1)C(=O)O; NMeD = CN[C@@H](CC(=O)O)C(=O)O; NMeV = CN[C@H](C(=O)O)C(C)C; ξNMeV = CNC(C(=O)O)C(C)C; Boc = CC(C)(C)OC(=O)*; ξNMeA = CNC(C)C(=O)O; ξV = CC(C)C(N)C(=O)O
# Test: NCI Yeast Anticancer Drug Screen. Data for the rad50 strain (AID 155);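 also: 0% = growth of vehicle-only cultures of the same strain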
# Conditions: S. cerevisiae rad50 strain growth inhibition; at 50.0 µM; hits give high values
# Procedure, shortened: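 Vehicle-treated cultures provide the reference for the growth inhibition reported for compound-exposed, repair-deficient yeast.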
row,Structure (SMILES),growth inhibition
1,O=C(O)C1CCC1C(=O)O (stereo unspecified),-18.1%
2,COc1ccc(C(NC(=O)C[C@@H](C(=O)N(C)C(C)C(=O)O)N(C)C(=O)[C@@H]2CCCN2C(=O)[C@H](C(C)C)N(C)C(=O)C(C(C)C)N(C)C(=O)[C@H](Cc2ccccc2)N(C)C(=O)C(NC(=O)OC(C)(C)C)C(C)C)c2ccc(OC)cc2)cc1 (stereo partly specified) (Boc-[ξV][NMeF][ξNMeV][NMeV]P[NMeD](X15)[ξNMeA]-OH),-30.5%
3,CN1C(c2ccco2)NC(=O)C12CCN(Cc1ccccc1)CC2 (stereo unspecified),24.8%
4,Cc1ccc(S(=O)(=O)OCC2CC=CCC2COC(=O)c2ccc([N+](=O)[O-])cc2)cc1 (stereo unspecified),33.5%
5,Cc1cnc(Br)c(Br)c1,2.85%
6,COC(=O)/C=C(/C=C1/C(C#N)=C(N)N(c2ccc(Cl)cc2)C1(C)/C(=C/C(=O)OC)C(=O)OC)C(=O)OC (stereo unspecified),-3.15%
7,CCOc1ccccc1/C=C1\NC(=O)NC1=O,-38.6%
8,O=C1c2ccccc2C(=O)c2c(NCCNC(=O)C3CCCN3)ccc(NCCNC(=O)C3CCCN3)c21 (stereo unspecified),-1.25%
9,COc1ccc([B-]23OCC[N+]2(CNC(=O)c2ccccc2O)CCO3)cc1 (stereo unspecified),27.4%
10,COCC(=O)C(C(C)=O)C(c1ccc2c(c1)OCO2)C(C(C)=O)C(=O)COC (stereo unspecified),-40.5%
11,C=CCNC(=O)N(CCCCC(NC(C)=O)C(=O)NCc1ccccc1)Cc1ccccc1 (stereo unspecified),11.7%
12,CC(C)c1ccccc1OC(=O)NC1CCCCC1,1.9%
13,Cc1ccc(NC(=S)N2CCCCC2C)cc1C (stereo unspecified),17.9%
14,CC1C2c3ccccc3C(c3ccccc32)C1CN1C(CCO)COC1c1ccccc1 (stereo unspecified),4.05%
15,CN1CCn2c(Br)ccc2C1=O,13.6%
16,CCC(C)(C)C1CCCCC1OC(C)=O (stereo unspecified),7.95%
17,O=C(/C=C\c1ccc(Cl)cc1)c1ccccc1,-23.1%
18,O=C1C(Br)=C(Br)C(=O)C2=C1C1c3ccccc3C2c2ccccc21,98.5% (active)
19,NC(N)=NS(=O)(=O)c1ccc(N)cc1,45%
20,CSC1(C)C(=O)Nc2ccc(C(F)(F)F)cc21 (stereo unspecified),9.35%
21,O=C1OCC2Cc3ccccc3C(c3ccccc3)=C12 (stereo unspecified),-3.85%
